From PubChem BioAssay
Compounds with a hit are over-represented: about 2.3% of the library has one in this group of screens.
M1 PAM parental – nonselective calcium activators in parental CHO-K1 cells, primary screen, counter-screen for M1 PAM project, cell-based, Fluo-8 calcium fluorescence, full deck, 1536-well | ATP EC20; 0% at ATP EC20, 100% at ATP max | 360,000 tested, 0.02% active | activation, % at 3 µM;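 active = activation above the run cutoff, the mean activation of all test compounds plus 3 SD, cut at about 40% in these data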;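 also: peak over basal fluorescence ratio in a 140 s read after ATP addition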
CHRM1 antagonist – human M1 muscarinic receptor antagonists, primary screen, CHO-K1 cells, Fluo-8 calcium fluorescence, 1536-well; Muscarinic acetylcholine receptor M1 (Homo sapiens), P11229; CHO-K1 hM1, ACh EC80 antagonist; inhibition, % at 3 µM; 360,000 tested, 1.3% active; AID 588852, 2011;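 active = percent inhibition above its own plate's cutoff, namely the mean of that plate's compound wells plus 3 SD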;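 also: peak over basal fluorescence ratio during 140 s after agonist addition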
Target sequence (P11229 whole entry, looked up): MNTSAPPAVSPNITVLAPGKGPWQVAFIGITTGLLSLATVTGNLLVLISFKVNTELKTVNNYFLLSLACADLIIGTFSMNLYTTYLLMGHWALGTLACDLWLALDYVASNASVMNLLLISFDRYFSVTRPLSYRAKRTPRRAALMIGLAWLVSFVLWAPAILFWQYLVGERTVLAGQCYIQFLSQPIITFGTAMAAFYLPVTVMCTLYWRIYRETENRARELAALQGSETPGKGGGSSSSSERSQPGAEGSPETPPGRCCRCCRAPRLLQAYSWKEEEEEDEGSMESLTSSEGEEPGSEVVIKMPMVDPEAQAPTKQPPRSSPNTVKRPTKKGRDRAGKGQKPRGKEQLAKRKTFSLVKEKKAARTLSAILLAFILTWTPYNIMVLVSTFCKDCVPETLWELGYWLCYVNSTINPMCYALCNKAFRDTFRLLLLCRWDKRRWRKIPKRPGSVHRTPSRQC
M1 ag – human M1 muscarinic receptor agonists, primary screen, Fluo-8 calcium fluorescence, CHO-K1 cells, HTS; activation, % at 3 µM; Muscarinic acetylcholine receptor M1 (Homo sapiens), P11229; 360,000 tested, 0.33% active; CHO-K1 hM1, agonist mode; 0% DMSO, 100% acetylcholine EC100;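 active = activation above the run's mean compound activation plus 3 SD, cut at about 16% in these data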;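 also: peak over basal fluorescence ratio within a 140 s kinetic read after compound addition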
CHRM1 PAM – human M1 muscarinic receptor positive allosteric modulators, primary screen, CHO-K1 cells, Fluo-8 calcium fluorescence, 1536-well. 360,000 tested, 0.088% active. AID 588819, 2011. activation, % at 3 µM. Muscarinic acetylcholine receptor M1 (Homo sapiens), P11229. CHO-K1 hM1, ACh EC20; 0% = ACh EC20, 100% = maximal ACh; in the data active = activation above about 19%, passing the limit was not always enough
CHO-K1 Ca ag – counter-screen for M1 agonists: effect in parental CHO-K1 cells | 360,000 tested, 0.48% active | activation, % at 3 µM | Fluo-8 calcium fluorescence; scaled to maximal ATP response, vehicle zero | AID 602248, 2012; in the data active = activation above about 15%;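 also: untransfected CHO-K1 host cells lacking M1 receptor as counterscreen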
CHO-K1 Ca antag – M1 antagonist counterscreen hit in parental CHO-K1 cells; ATP-induced calcium, Fluo-8 fluorescence; inhibition, % at 3 µM; 360,000 tested, 0.6% active; AID 602250;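 active = inhibition above a per-plate cutoff, the plate's mean sample inhibition plus 3 SD, cut at about 24% in these data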
Hits are given with their value.

Screening Cn1cc(CN2CCN(c3ccccc3)CC2)c2ccccc21 returned M1 PAM parental inactive, CHRM1 antagonist 31.3, M1 ag inactive, CHRM1 PAM inactive, CHO-K1 Ca ag inactive and CHO-K1 Ca antag inactive.
CN1C(=O)c2ccc(N3CCCC3)cc2C1=O was read as M1 PAM parental inactive, CHRM1 antagonist inactive, M1 ag inactive, CHRM1 PAM inactive, CHO-K1 Ca ag inactive and CHO-K1 Ca antag inactive.
CCN(CCc1ccccc1)c1ccc2c(c1)C1CC2CCN1C(=O)OCc1ccccc1 (centres undefined) was read as M1 PAM parental inactive, CHRM1 antagonist inactive, M1 ag inactive, CHRM1 PAM inactive, CHO-K1 Ca ag inactive and CHO-K1 Ca antag inactive.
O=C(C1CCN(Cc2ccc(Cl)cc2)CC1)N1CCN(C(c2ccccc2)c2ccccc2)CC1 was read as M1 PAM parental inactive, CHRM1 antagonist 99.3, M1 ag inactive, CHRM1 PAM inactive, CHO-K1 Ca ag inactive and CHO-K1 Ca antag inactive.
For C[N+](C)(C)CCOC(=O)C1(c2ccccc2)CCCC1 the results were M1 PAM parental inactive, CHRM1 antagonist 99, M1 ag inactive, CHRM1 PAM inactive, CHO-K1 Ca ag inactive and CHO-K1 Ca antag inactive.
Screening Cc1ccc(C(=O)NNC(=S)NC(=O)c2ccc(Cl)cc2Cl)cc1 returned M1 PAM parental inactive, CHRM1 antagonist 46, M1 ag 105, CHRM1 PAM inactive, CHO-K1 Ca ag 107 and CHO-K1 Ca antag inactive.
For CCCOC(=O)C1=C(C)NC2=C(C(=O)CCC2)C1c1ccc(N(C)C)cc1 (centres undefined) the results were M1 PAM parental inactive, CHRM1 antagonist 26, M1 ag inactive, CHRM1 PAM inactive, CHO-K1 Ca ag inactive and CHO-K1 Ca antag inactive.
For O=C(c1ccccc1)c1sc(N2CCCCCC2)nc1-c1ccccc1 the results were M1 PAM parental inactive, CHRM1 antagonist inactive, M1 ag inactive, CHRM1 PAM inactive, CHO-K1 Ca ag inactive and CHO-K1 Ca antag inactive.
`COc1ccc(NC(=O)c2cc3c(s2)CCC(C)C3)cc1S(=O)(=O)N1CCOCC1` (centres undefined) gave M1 PAM parental inactive, CHRM1 antagonist inactive, M1 ag inactive, CHRM1 PAM inactive, CHO-K1 Ca ag inactive and CHO-K1 Ca antag 25.
For O=S(=O)(NCc1nnc2ccccn12)c1ccc(Cl)cc1 the results were M1 PAM parental inactive, CHRM1 antagonist inactive, M1 ag inactive, CHRM1 PAM inactive, CHO-K1 Ca ag inactive and CHO-K1 Ca antag inactive.
O=C(Nc1nc2c(F)cc(F)cc2s1)C1CC1 was read as M1 PAM parental inactive, CHRM1 antagonist inactive, M1 ag inactive, CHRM1 PAM inactive, CHO-K1 Ca ag inactive and CHO-K1 Ca antag 31.
`OC(C#CCN1CCCCC1)(c1ccccc1)c1ccccc1` gave M1 PAM parental inactive, CHRM1 antagonist 100, M1 ag inactive, CHRM1 PAM inactive, CHO-K1 Ca ag inactive and CHO-K1 Ca antag inactive.
For Cc1cc(OCC(=O)Nc2ccncc2)ccc1Cl the results were M1 PAM parental inactive, CHRM1 antagonist inactive, M1 ag inactive, CHRM1 PAM inactive, CHO-K1 Ca ag inactive and CHO-K1 Ca antag 35.2.
Screening CCN1CCN(c2ccc(S(=O)(=O)N3CCCCC3)cc2NC(=O)Cc2ccc(Cl)c(Cl)c2)CC1 returned M1 PAM parental inactive, CHRM1 antagonist inactive, M1 ag inactive, CHRM1 PAM inactive, CHO-K1 Ca ag 18.0 and CHO-K1 Ca antag 28.7.
For COc1cc2c(cc1OC)CN(c1nc(CN3CCOCC3)nc3sc4c(c13)CCCC4)CC2 the results were M1 PAM parental inactive, CHRM1 antagonist inactive, M1 ag inactive, CHRM1 PAM inactive, CHO-K1 Ca ag inactive and CHO-K1 Ca antag inactive.
For C[C@@H]1CN([C@H](C)CO)C(=O)CCCn2cc(nn2)CO[C@H]1CN(C)S(=O)(=O)c1ccc(F)cc1 the results were M1 PAM parental inactive, CHRM1 antagonist inactive, M1 ag inactive, CHRM1 PAM inactive, CHO-K1 Ca ag inactive and CHO-K1 Ca antag 26.
Screening Cc1cc2ccc3ccccc3c2cc1CN(C)C returned M1 PAM parental inactive, CHRM1 antagonist inactive, M1 ag inactive, CHRM1 PAM inactive, CHO-K1 Ca ag inactive and CHO-K1 Ca antag inactive.
